Data reported in PubChem BioAssay (EPA / NIEHS).
Calls of active or inactive are those of the source. How the source made its calls: active means hit-call score of the fitted dose curve at least 0.9, where 1 is the maximum; inactive means score below 0.9.

Assay: ATG_TAL_CIS: Attagene CIS-FACTORIAL HepG2 Assay for human TAL Basal Promoter (AID 2282966);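 further: background control endpoint measuring basal TAL promoter reporter mRNA not a specific factor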
Details: HepG2 Attagene cis-factorial TAL promoter reporter; actives raise or lower the signal
Method in brief: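 HepG2 cells transiently transfected with multiplexed cis-promoter reporter units, dosed 24 h. Reporter mRNA quantified by RT-PCR, 6-FAM labelling, HpaI digestion and capillary electrophoresis; TAL basal promoter serves as background control, fitted bidirectionally versus DMSO.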

Row | SMILES | outcome | AC50
1 | CC(=O)C=C(C)C | inactive | –
2 | CCC(=O)c1ccccc1 | inactive | –
3 | CN(C)N=O | inactive | –
4 | CCc1ccccc1N | inactive | –
5 | BrCCBr | inactive | –
6 | C[C@]12CC[C@H](O)CC1=CC[C@@H]1[C@@H]2CC[C@]2(C)C(=O)CC[C@@H]12 | inactive | –
7 | O=Cc1cccc(Oc2ccccc2)c1 | inactive | –
8 | CCC[CH2][Sn]([CH2]CCC)([CH2]CCC)[O]C(=O)c1ccccc1 | inactive | –
9 | C[C@H]1O[C@@H](O[C@H]2[C@@H](O)C[C@H](O[C@H]3[C@@H](O)C[C@H](O[C@H]4CC[C@@]5(C)[C@H](CC[C@@H]6[C@@H]5CC[C@]5(C)[C@@H](C7=CC(=O)OC7)CC[C@]65O)C4)O[C@@H]3C)O[C@@H]2C)C[C@H](O)[C@@H]1O | – | 56.4 nM (active)
10 | O=C/C=C/c1ccccc1 | inactive | –
11 | Clc1ccc(COC(Cn2ccnc2)c2ccc(Cl)cc2Cl)cc1 (stereo not given) | inactive | –
12 | Nc1ccc(-c2ccc(N)c(Cl)c2)cc1Cl | inactive | –
13 | CCC1(c2ccc(N)cc2)CCC(=O)NC1=O (stereo not given) | inactive | –
14 | CC(=O)[O][Hg][c]1ccccc1 | inactive | –
15 | O=C(O)C(Cl)(Cl)Cl | inactive | –
16 | COC[C@H](C)N(C(=O)CCl)c1c(C)csc1C | inactive | –
17 | CCCCCCCCc1ccc(O)cc1 | inactive | –
18 | Cc1ccc2ccccc2c1C | inactive | –
19 | O=S(=O)(c1ccc(Cl)cc1)c1ccc(Cl)cc1 | inactive | –
20 | COC(=O)Cc1ccccc1 | inactive | –
21 | COC(=O)c1sccc1S(=O)(=O)NC(=O)Nc1nc(C)nc(OC)n1 | inactive | –
22 | O=C(O)C(F)(F)C(F)(F)C(F)(F)C(F)(F)C(F)(F)C(F)(F)F | inactive | –
23 | N#CCCO | inactive | –
24 | C[C@]12CCC(=O)C[C@@H]1CC[C@@H]1[C@@H]2CC[C@]2(C)[C@@H](O)CC[C@@H]12 | inactive | –
25 | CCc1ccccc1C | inactive | –
